The nature of assay [1]: Quantitative High-Throughput drug screen in 47 multiple myeloma cell lines against the NCATS MIPE library collection: PE2_PLB cell viability assay (AID 1919869). Note: nearly all actives have a fitted effect of over 35% in size. The gist of the method:
(§1)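 500 cells/well; MIPE 4.0 drugs pin-transferred; 48 h, 37C, 5% CO2. CellTiter-Glo, 5 min RT, luminescence. Controls: DMSO 100%, media 0%.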

Assay [2] can be described thus: Quantitative High-Throughput drug screen in 47 multiple myeloma cell lines against the NCATS MIPE library collection: PCM6_Riken cell viability assay (AID 1919870). Note: nearly all actives have a fitted effect of over 30% in size. The gist of the method: as §1
The nature of assay [3]: Quantitative High-Throughput drug screen in 47 multiple myeloma cell lines against the NCATS MIPE library collection: RPMI8226_ATCC cell viability assay (AID 1919871). Note: nearly all actives have a fitted effect of over 30% in size. The gist of the method:
as §1

Assay [4] in a line: Quantitative High-Throughput drug screen in 47 multiple myeloma cell lines against the NCATS MIPE library collection: OPM2_DSMZ cell viability assay (AID 1919872). Note: nearly all actives have a fitted effect of over 30% in size. The gist of the method: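 Approved and investigational drugs from MIPE 4.0 were added by pin tool to 500 cells per well. After 48 hours at 37C, ATP-based CellTiter-Glo luminescence indicated remaining viability.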

Assay [5] in a line: Quantitative High-Throughput drug screen in 47 multiple myeloma cell lines against the NCATS MIPE library collection: KMS28BM_JCRB cell viability assay (AID 1919874). Note: nearly all actives have a fitted effect of over 35% in size. The gist of the method:
as §1

Assay [6] is described as follows: Quantitative High-Throughput drug screen in 47 multiple myeloma cell lines against the NCATS MIPE library collection: VP6_DJ cell viability assay (AID 1919867). Note: nearly all actives have a fitted effect of over 40% in size. A digest of the protocol:
as §1

Assay [7] can be described thus: Quantitative High-Throughput drug screen in 47 multiple myeloma cell lines against the NCATS MIPE library collection: KMS11_JCRBsus cell viability assay (AID 1919873). Note: nearly all actives have a fitted effect of over 50% in size. A digest of the protocol: as §1
Assay [8] is described as follows: Quantitative High-Throughput drug screen in 47 multiple myeloma cell lines against the NCATS MIPE library collection: UTMC2_PLB cell viability assay (AID 1919868).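 For viability (% of DMSO control): 100% = DMSO-only wells and 0% = media-only wells without cells.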 Note: nearly all actives have a fitted effect of over 55% in size. Conditions: CellTiter-Glo ATP luminescence, 48 h; viability (% of DMSO control): at 45.8 µM (top of the series) unless noted. A digest of the protocol: as §1
(In ATP-based viability assays light output follows the ATP content of the culture.)

For 16 compounds, Potency and viability (% of DMSO control) results are on record in PubChem BioAssay (NCATS).

Results filed as inconclusive are left out. The source made the active and inactive calls. Calls come from the whole dose curve; as a rule, active = well fitted cell-killing curve with a large enough effect; inconclusive = small, poorly fitted or top-dose-only effect, or effect the other way; inactive = no such curve, though single readings can be large or run the other way.
Potency is the fitted concentration of half-maximal effect.

Take `CN1c2cc(O)c(N=NC(N)=O)cc2CC1S(=O)(=O)O` (stereo unspecified): the Potency result in assay [1], in assay [2], in assay [3] and in assay [5] was “inactive” throughout. Besides, the Potency in assay [4] was 14.8 µM (active).

On to `CS(=O)(=O)c1ccc(-c2cnc(N)c(C(=O)Nc3ccccc3)n2)cc1`, for which the Potency entry in assay [6], in assay [3], in assay [4] and in assay [5] was “inactive” each time.

With `COc1cc(C(=O)NS(=O)(=O)c2ccccc2C)ccc1Cc1cn(C)c2ccc(NC(=O)OC3CCCC3)cc12`, the Potency in assay [6] is 16.6 µM (active); in assay [1] it was 13.2 µM (active); in assay [2], 13.2 µM (active); in assay [3], 20.9 µM (active); in assay [7], 7.43 µM (active); in assay [5] it was 16.6 µM (active).

For the compound `Nc1ncnc2c1c(-c1cccc(OCc3ccccc3)c1)cn2C1CC(CN2CCCC2)C1` (stereo unspecified), the Potency in assay [1] was 1.66 µM (active); in assay [2] it was 7.43 µM (active); in assay [3], 2.96 µM (active); in assay [4], 14.8 µM (active); in assay [7], 0.372 µM (active); in assay [5] it was 0.526 µM (active).

With `O=C(O)[C@H](Cc1c[nH]c2ccccc12)N1C(=O)c2ccccc2C1=O`, the Potency in assay [6] is 48.1 µM (active). Moreover, the viability (% of DMSO control) in assay [8] was 115% [at 92.2 µM] (active). Moreover, the Potency result in assay [3], in assay [4], in assay [7] and in assay [5] was “inactive” in each case.

Regarding `CS(=O)(=O)N1CCN(Cc2cc3nc(-c4cccc5[nH]ncc45)nc(N4CCOCC4)c3s2)CC1`, the Potency in assay [3] was 0.264 µM (active).

On to `COCCOc1ccc2c(c1)ncn2-c1ccc2cccc(N3CCC(N)CC3)c2n1`, for which the Potency in assay [1] was 0.372 µM (active); in assay [2], 1.05 µM (active); in assay [3], 26.4 µM (active); in assay [4], 1.87 µM (active); in assay [7], 5.26 µM (active); in assay [5] it was 16.6 µM (active).

For the compound `O=C(NCCS(=O)(=O)c1ccc(C(F)(F)F)cn1)c1ccc(Cl)cc1`, the Potency result in assay [8], in assay [1], in assay [2], in assay [4], in assay [7] and in assay [5] was “inactive” in each case.

Take `C=CC(=O)Nc1cccc(Oc2nc(Nc3ccc(N4CCN(C)CC4)cc3OC)ncc2Cl)c1`: the Potency in assay [6] was 0.0187 µM (active); in assay [1], 0.526 µM (active); in assay [2], 7.43 µM (active); in assay [5], 20.9 µM (active).

With `COc1ccc(CC2SC(=O)NC2=O)cc1C(=O)NCc1ccc(C(F)(F)F)cc1` (stereo unspecified), the Potency in assay [2] was 7.43 µM (active). For the same compound, the Potency result in assay [3] and in assay [5] was “inactive” each time.

Turning to `CNC(=O)c1ccc(-c2cnc3ncc(Cc4ccc5ncccc5c4)n3n2)cc1F`, the Potency result in assay [6], in assay [3], in assay [4], in assay [7] and in assay [5] was “inactive” throughout.

Turning to `Cn1cc(-c2ccncc2)c(-c2ccc(OCc3ccc4ccccc4n3)cc2)n1`, the Potency in assay [6] is 5.26 µM (active); in assay [1], 5.9 µM (active); in assay [3], 6.62 µM (active); in assay [7] it was 8.33 µM (active).

In the case of `Cc1c(C)n(Cc2ccc(-c3ccccc3C(=O)O)cc2)c2ccc(C(=O)N[C@@H](C)c3ccc([N+](=O)[O-])cc3)cc12`, the Potency in assay [8] was 20.9 µM (active); in assay [1] it was 11.8 µM (active); in assay [7], 18.7 µM (active). For the same compound, the Potency entry in assay [3] and in assay [4] was “inactive” throughout.

For the compound `CN(C)CC(C)(C)CNc1nn2c(-c3ccccc3)nnc2cc1C1CCC1`, the Potency in assay [6] was 10.5 µM (active); in assay [8], 1.05 µM (active); in assay [1] it was 11.8 µM (active). In addition, the Potency entry in assay [3] and in assay [4] was “inactive” throughout.

For `Cc1ccc(S(=O)(=O)Nc2cc(Cl)ccc2C(=O)Nc2nc(-c3ccccc3)cs2)cc1`, the Potency in assay [1] is 5.9 µM (active); in assay [3], 16.6 µM (active); in assay [7], 10.5 µM (active).

With `CCc1c2c(nc3ccc(O)cc13)-c1cc3c(c(=O)n1C2)COC(=O)[C@]3(O)CC`, the Potency in assay [6] was 0.662 µM (active); in assay [1], 0.148 µM (active); in assay [2], 0.296 µM (active); in assay [3], 1.32 µM (active); in assay [4] it was 1.18 µM (active); in assay [7], 0.662 µM (active). In addition, the Potency in assay [5] is 0.0743 µM (active).
